The source of these data is PubChem BioAssay AID1851 (National Center for Advancing Translational Sciences (NCATS), 2009).

Out of some 16,000 compounds screened, about 5,800 (36%) were called active. Not shown: some 23% with an inconclusive outcome. The list shows a part of the results. A number with no mark means an inactive call. The call rests on the fitted dose curve; in most records, active means well fitted curve in the direction sought with a large enough effect; inconclusive means small, poorly fitted or top-dose-only effect, or effect the other way; inactive means no such curve, though single readings can be large or run the other way.
On the % scale 0 is the no-effect control and ±100 the full control effect.

Sequence of Cytochrome P450 2C19 (Homo sapiens) (P33261 whole entry, looked up): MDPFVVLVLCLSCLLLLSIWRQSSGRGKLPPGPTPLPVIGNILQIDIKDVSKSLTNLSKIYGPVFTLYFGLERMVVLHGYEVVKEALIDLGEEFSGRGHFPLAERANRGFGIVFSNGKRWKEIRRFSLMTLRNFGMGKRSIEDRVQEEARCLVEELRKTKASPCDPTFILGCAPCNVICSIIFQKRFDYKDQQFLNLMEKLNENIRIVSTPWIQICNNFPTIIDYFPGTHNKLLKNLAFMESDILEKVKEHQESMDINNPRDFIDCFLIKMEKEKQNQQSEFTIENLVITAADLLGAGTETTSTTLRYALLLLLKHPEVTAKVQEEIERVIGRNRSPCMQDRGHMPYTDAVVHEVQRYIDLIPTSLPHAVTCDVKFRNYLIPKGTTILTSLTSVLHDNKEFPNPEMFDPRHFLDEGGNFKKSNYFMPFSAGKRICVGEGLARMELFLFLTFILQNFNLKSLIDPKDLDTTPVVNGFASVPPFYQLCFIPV

This experiment concerns the target Cytochrome P450 2C19 (Homo sapiens) (UniProt P33261). The experiment in a line: Cytochrome panel assay with activity outcomes. The conditions noted are these: recombinant CYP, pro-luciferin dealkylation, luminescence, p450-cyp2c19; series mostly up to 57.1 µM; activity, negative = inhibition: at the top concentration.
`Cc1ccc(-c2ncccc2OC(=O)C23CC4CC(CC(C4)C2)C3)cc1`: the concentration at half-maximal activity (AC50) is 14.1 µM (active).
As to `COc1ncc2nc(-c3ccccc3)c(=O)n(-c3ccccc3)c2n1`, the “activity, negative = inhibition” value is -27.6%.
On to `O=C(Nc1cccc(OC(=O)c2cccnc2)c1)c1cccnc1`, for which the “activity, negative = inhibition” value was -17.1%.
On to `COC(=O)Cn1c(CN(Cc2ccccc2)Cc2ccccc2)nc2c1c(=O)[nH]c(=O)n2C`, for which the AC50 was 28.2 µM (active).
Take `CS(=O)(=O)Nc1ccc(Nc2c3ccccc3nc3ccccc23)cc1`: the activity, negative = inhibition is -0.835% [at 11.4 µM].
In the case of `Cc1ccc(OCc2ccc(C(=O)Nc3nccs3)o2)cc1C`, the AC50 is 2.51 µM (active).
With `CCCC(=O)Nc1c2c(nn1-c1ccc(C)cc1C)CSC2`, the AC50 is 8.91 µM (active).
With `O=C(NCCNc1ccc([N+](=O)[O-])cc1)c1ccccc1Br`, the AC50 is 7.94 µM (active).
For the molecule `O=C1C(=O)c2ccccc2C(O)=C1C1CCC(c2ccc(Cl)cc2)CC1` (stereo not drawn), the activity, negative = inhibition was -17% [at 25.6 µM].
In the case of `OC(COCc1ccccc1)Cn1cnc2ccccc21` (stereo not drawn), the AC50 was 14.1 µM (active).
As to `COc1ccc(C2=NC(C(F)(F)F)(C(F)(F)F)c3c(n(C)c(=O)n(C)c3=O)N2)cc1`, the “activity, negative = inhibition” value is 41.7%.
On to `CCCCN(C)CCCNC(=O)CCn1nc(-c2ccccc2)ccc1=O`, for which the “activity, negative = inhibition” value is -12.1%.
`COC(=O)c1cc(=O)[nH]c(=O)[nH]1`: the activity, negative = inhibition is 23% [at 11.4 µM].
Regarding `COc1cccc(-c2csc(N3CCN(CC(=O)NNC(=O)c4ccc(Cl)cc4)CC3)n2)c1`, the AC50 was 1.26 µM (active).
On to `COc1ccc2nc(C)cc(SCC(=O)NNC(=O)COc3ccc(C)cc3)c2c1`, for which the concentration at half-maximal activity (AC50) was 3.16 µM (active).
The same measure, in the same setting: in the case of `CN1CCN(S(=O)(=O)c2cc([N+](=O)[O-])ccc2N2CCCCCC2)CC1` it was 0.631 µM (active).
On to `O=c1c(-c2ccc(Cl)cc2)nc2cncnc2n1Cc1ccccc1Cl`, for which the half-maximal activity concentration (AC50) was 3.98 µM (active).
Consider `CCC/C=C(\CCC)C(NC(=O)c1ccc(-c2ccccc2)cc1)c1ccc(C(=O)OC)cc1` (stereo not drawn), for which the “activity, negative = inhibition” value is 10.8%.
As for `CN(C)c1ncc2nc(-c3cc(F)cc(F)c3)c(=O)n(CCC#N)c2n1`, the “activity, negative = inhibition” value is 13.1%.
`FC(F)(F)c1ccccc1-c1cc(NCc2cccnc2)ncn1`: the half-maximal activity concentration (AC50) was 10 µM (active).
In the case of `O=C(O)CCN1C(=S)CSC1=S`, the activity, negative = inhibition is 27% [at 11.4 µM].
The same measure, in the same setting: next, `O=S(=O)(O)c1ccc(-c2nnc(-c3ccccn3)nc2-c2ccc(S(=O)(=O)O)o2)o1`: -6.8% [at 11.4 µM].
With `CCC/C=C(\CCC)C(NC(=O)Cc1ccccc1)c1ccc(C(=O)OC)cc1` (stereo not drawn), the AC50 was 2.51 µM (active).
Regarding `NS(=O)(=O)c1ccc(N=Nc2ncccc2O)cc1`, the activity, negative = inhibition was -17% [at 11.4 µM].
Turning to `CC(=O)NNC(=O)C(O)(c1ccccc1)c1ccccc1`, the “activity, negative = inhibition” value was 9.3%.
In the case of `CN(C)c1nccc(N(Cc2ccccc2)Cc2ccccc2)c1C#N`, the AC50 was 4.47 µM (active).
On to `c1ccc(-c2c3ccccc3nc3[nH]c4ccccc4c23)cc1`, for which the half-maximal activity concentration (AC50) is 10 µM (active).
With `Cn1c(CC(=O)Nc2ccc(Cl)c(Cl)c2)nnc1SCC(=O)N1CCN(c2ccccc2)CC1`, the AC50 was 14.1 µM (active).
For the molecule `Cn1c(=O)c2[nH]c(C3CCCC3)nc2n(C)c1=O`, the “activity, negative = inhibition” value was 36.3%.
Consider `COCCn1c(=O)c(-c2cc(F)cc(F)c2)nc2cncnc21`, for which the “activity, negative = inhibition” value was -22%.
In the case of `Cc1[nH]nc2nc(SCC(=O)NCC3CCCO3)n(-c3ccc(Br)cc3)c(=N)c12` (stereo not drawn), the AC50 is 11.2 µM (active).
For the molecule `Cc1ccccc1C(=O)NC(=S)NCC(=O)c1ccccc1`, the AC50 is 4.47 µM (active).
With `Cc1noc(C)c1C(=O)N1CCC[C@@]2(CCN(C(=O)NC(C)C)C2)C1`, the “activity, negative = inhibition” value is -26.5%.
Regarding `COCC(=O)N(C)c1nnc(-c2ccc([N+](=O)[O-])cc2)s1`, the “activity, negative = inhibition” value was -87.4%.
Turning to `CN(C(=S)Nc1ccccc1F)C1(c2ccccc2Cl)CCCCC1=O` (stereo not drawn), the half-maximal activity concentration (AC50) is 1.26 µM (active).
Take `CCSc1nc2c(c(=O)[nH]1)C(c1ccncc1)C(C(=O)OC(C)C)=C(C)N2` (stereo not drawn): the concentration at half-maximal activity (AC50) was 0.708 µM (active).
Take `O=C(O)c1ccccc1Nc1cccc(OCc2ccc3ccccc3n2)c1`: the concentration at half-maximal activity (AC50) was 5.01 µM (active).
Consider `CN1C(=O)/C(=N\OC(=O)c2cccc3ccccc23)c2ccccc21`, for which the half-maximal activity concentration (AC50) was 8.91 µM (active).
Take `O=C1C2=CC[C@@H]3C(=O)N(c4ccc(F)cc4F)C(=O)[C@H]3[C@H]2[C@H](O)[C@H]2O[C@H]12`: the activity, negative = inhibition was -24% [at 11.4 µM].
Take `CCn1c(CCNC(=O)c2ccccc2Cl)n[nH]c1=S`: the “activity, negative = inhibition” value was -10.1%.
Regarding `C[C@@H](C(=O)Nc1ccc2ccccc2c1)[C@H]1C[C@]1(C)[C@H](NC(=O)Oc1ccc(F)cc1)c1ccccc1`, the “activity, negative = inhibition” value is -37.1%.
Take `CN(C)CCNc1oc(COc2ccc(Cl)cc2Cl)nc1C#N`: the “activity, negative = inhibition” value was 0.262%.
Take `Cc1ccc2c(C)nc(Nc3nc(CSc4nc5ccccc5[nH]4)cc(=O)[nH]3)nc2c1`: the AC50 was 7.08 µM (active).
With `N#Cc1c(-n2ccnc2)cccc1-n1ccnc1`, the AC50 is 2.24 µM (active).
As for `COc1ccc2c(OC)c3ccoc3nc2c1OC`, the activity, negative = inhibition was -42.9% [at 25.6 µM].
For `NCCSCCC(=O)O`, the “activity, negative = inhibition” value was 13.2% [at 11.4 µM].
For the molecule `C/C(CC(=O)Nc1cc(C)ccn1)=N\NC(=O)COc1cccc(C)c1`, the AC50 was 25.1 µM (active).
As for `COC(=O)c1ccc(/C=N\NC(=O)c2ccc(C)cc2Cl)cc1`, the concentration at half-maximal activity (AC50) is 5.01 µM (active).

The AC50 is the concentration at which the activity in the assay is half-maximal.
